In PubChem BioAssay (NCI) one finds growth data, which are given here for eight compounds.

Common to all, as to test: NCI-60 one-dose screen, 48 h (100 = growth as untreated, 0 = no growth, -100 = all killed)
One assay deals with HCT-15 colon. As to conditions: 10 µM unless noted.
A further assay concerns HT29 colon. As to conditions: 10 µM unless noted.
In another assay the test system is SNB-75 CNS. As to conditions: 10 µM unless noted.
The next assay deals with SNB-19 CNS. As to conditions: 10 µM unless noted.
Another assay deals with U251 CNS. As to conditions: 10 µM unless noted.
The subject of the next assay is PC-3 prostate. As to conditions: 10 µM unless noted.
A further assay concerns SK-MEL-5 melanoma. The settings on record: 10 µM unless noted.
The next assay relates to UACC-62 melanoma. As to conditions: 10 µM unless noted.
Another assay concerns LOX IMVI melanoma. The settings on record: 10 µM unless noted.
In another assay the test system is SK-MEL-28 melanoma. As to conditions: 10 µM unless noted.
The test system of another assay is SK-MEL-2 melanoma. The settings on record: 10 µM unless noted.
A further assay has as its system EKVX NSCLC. The settings on record: 10 µM.
In another assay the test system is SN12C renal. As to conditions: 10 µM unless noted.
The test system of another assay is UO-31 renal. As to conditions: 10 µM unless noted.
The next assay deals with TK-10 renal. As to conditions: 10 µM unless noted.
For a further assay, the system named is ACHN renal. The settings on record: 10 µM unless noted.
The subject of another assay is CAKI-1 renal. As to conditions: 10 µM unless noted.
A further assay deals with A498 renal. As to conditions: 10 µM unless noted.
Another assay concerns CCRF-CEM leukemia. The settings on record: 10 µM.
In another assay the test system is MOLT-4 leukemia. The settings on record: 10 µM unless noted.

This is part of a sample that, as a whole, favours compounds with a hit. Of some 83,000 tested, about 20% had one in any assay.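 The endpoint reported here, percent growth, reads 100 for growth as untreated, 0 for no net growth and -100 for all cells dead.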 A number with no mark means an inactive call. Activity calls are given as the source filed them. The calls were made as follows: active = growth percent below 10; inactive = the rest.

Regarding `O=C(N/N=C\c1ccc(Cl)cc1)C(=O)N/N=C\c1ccc(Cl)cc1`, the growth with HCT-15 colon was 101%; in the assay with HT29 colon, 103%; with SNB-75 CNS, 88.3%; with SNB-19 CNS it was 96%; in the assay on U251 CNS it was 101%; in the assay with PC-3 prostate, 94.5%. Further, the growth was 109% in the assay with SK-MEL-5 melanoma; 97.4% in the assay on UACC-62 melanoma; 106% in the assay on LOX IMVI melanoma; 111% with SK-MEL-28 melanoma; 98.4% in the assay on SK-MEL-2 melanoma; 102% in the assay on EKVX NSCLC. In addition, the growth with SN12C renal is 90.8%; in the assay with UO-31 renal, 78.3%; with TK-10 renal, 105%; in the assay on ACHN renal, 96.8%; with CAKI-1 renal it was 94.6%; in the assay on A498 renal, 101%. The figures for the growth in the assay with CCRF-CEM leukemia and in the assay with MOLT-4 leukemia were 90.7% and 98.1%, respectively.

For `COc1ccc2nc3cc(Cl)ccc3c(NCCCNC(C)=O)c2c1`, the growth in the assay with HCT-15 colon is 23.6%; in the assay on HT29 colon, 27%; in the assay with SNB-75 CNS, 68.9%; in the assay on SNB-19 CNS it was 43.4%; in the assay with U251 CNS, 32.3%; in the assay with PC-3 prostate, 39.6%. The growth is 23.5% in the assay on SK-MEL-5 melanoma; 42.6% in the assay on UACC-62 melanoma; 15.9% with LOX IMVI melanoma; 38.8% in the assay on SK-MEL-28 melanoma; 52.3% with SK-MEL-2 melanoma; 68.5% in the assay on EKVX NSCLC. The growth in the assay with SN12C renal was 38.1%; in the assay on UO-31 renal it was 21.2%; in the assay with TK-10 renal it was 44.2%; with ACHN renal it was 16.1%; in the assay with CAKI-1 renal, 40.6%; in the assay on A498 renal it was 22.6%. Further, the growth was 39% in the assay on CCRF-CEM leukemia and 26.5% with MOLT-4 leukemia.

Regarding `Nc1cc2c(cc1Br)[nH]c(=O)c1ccccc12`, the growth is 58.3% in the assay on HCT-15 colon; 22.4% with HT29 colon; 94.3% with SNB-75 CNS; 58.6% with SNB-19 CNS; 40.3% in the assay on U251 CNS; 42.9% in the assay with PC-3 prostate. For the same compound, the growth was 0.102% (active) with SK-MEL-5 melanoma; 73.4% in the assay on UACC-62 melanoma; 25.1% in the assay on LOX IMVI melanoma; 78.4% in the assay on SK-MEL-28 melanoma; 40.2% in the assay with SK-MEL-2 melanoma; 49.5% in the assay with EKVX NSCLC. For the same compound, the growth in the assay on SN12C renal was 39.8%; with UO-31 renal, 48.1%; in the assay on TK-10 renal it was 44%; in the assay on ACHN renal, 22.5%; with CAKI-1 renal it was 52.9%; in the assay with A498 renal, 56%. The growth with CCRF-CEM leukemia is 47.1%; in the assay with MOLT-4 leukemia, 20.9%.

Consider `c1ccc2[nH]c(-c3ccc(OCCCCCOc4ccc(-c5nc6ccccc6[nH]5)cc4)cc3)nc2c1`, for which the growth in the assay on HCT-15 colon was 16.7%; in the assay on HT29 colon it was -30.6% (active); with SNB-75 CNS, -4.77% (active); in the assay on SNB-19 CNS, 46%; in the assay on U251 CNS, -2.78% (active); with PC-3 prostate, -70% (active). The growth is 37.7% in the assay with SK-MEL-5 melanoma; 12.8% in the assay on UACC-62 melanoma; -77% (active) in the assay on LOX IMVI melanoma; -71.6% (active) in the assay on SK-MEL-28 melanoma; 64% in the assay on SK-MEL-2 melanoma; 87% with EKVX NSCLC. For the same compound, the growth in the assay with SN12C renal is 19.8%; with UO-31 renal, 78%; in the assay with TK-10 renal, -50.9% (active); in the assay with ACHN renal, 35.5%; in the assay on CAKI-1 renal, 94.1%; in the assay on A498 renal it was 143%. Besides, the growth was -87.9% (active) in the assay with CCRF-CEM leukemia and -19.1% (active) in the assay on MOLT-4 leukemia.

Take `Oc1ccccc1\C=N/N=C/C=C/c1ccccc1`: the growth in the assay on HCT-15 colon is 103%; in the assay on HT29 colon, 92.3%; in the assay with SNB-75 CNS, 88.4%; in the assay with SNB-19 CNS, 93.9%; in the assay with U251 CNS, 99.5%; in the assay on PC-3 prostate, 89.7%. In addition, the growth is 97.4% with SK-MEL-5 melanoma; 93.2% in the assay on UACC-62 melanoma; 91.1% in the assay with LOX IMVI melanoma; 111% in the assay with SK-MEL-28 melanoma; 92.7% with SK-MEL-2 melanoma; 94.5% with EKVX NSCLC. Also, the growth in the assay with SN12C renal was 88%; in the assay on UO-31 renal it was 51.7%; in the assay with TK-10 renal it was 130%; in the assay with ACHN renal, 104%; with CAKI-1 renal, 96.7%; with A498 renal, 78%. Further, the growth is 7.53% (active) with CCRF-CEM leukemia and 55.3% in the assay on MOLT-4 leukemia.

As for `Nc1cc(N)c2nc(-c3ccccc3)c(NCCc3ccc(Cl)c(Cl)c3)nc2c1`, the growth is -87.7% (active) in the assay on HCT-15 colon; -36.3% (active) with HT29 colon; -33.7% (active) with SNB-75 CNS; -69.4% (active) with SNB-19 CNS; -100% (active) in the assay with U251 CNS; -90.5% (active) in the assay with PC-3 prostate. The growth was -99.1% (active) in the assay on SK-MEL-5 melanoma; -91.7% (active) with UACC-62 melanoma; -91.5% (active) in the assay on LOX IMVI melanoma; -79.3% (active) with SK-MEL-28 melanoma; -62.7% (active) in the assay on SK-MEL-2 melanoma; -100% (active) in the assay on EKVX NSCLC. Also, the growth is -96.6% (active) with SN12C renal; -93% (active) in the assay on UO-31 renal; -92.5% (active) with TK-10 renal; -100% (active) in the assay with ACHN renal; -92.4% (active) in the assay with CAKI-1 renal; -34.4% (active) in the assay on A498 renal. For the same compound, the growth is -66.1% (active) with CCRF-CEM leukemia and -16.4% (active) in the assay on MOLT-4 leukemia.

In the case of `CC1C(=O)CCCC1=O`, the growth in the assay with HCT-15 colon was 96.6%; in the assay with HT29 colon it was 94%; in the assay on SNB-75 CNS, 90.9%; with SNB-19 CNS, 106%; with U251 CNS it was 108%; in the assay with PC-3 prostate, 108%. Further, the growth is 106% with SK-MEL-5 melanoma; 103% with UACC-62 melanoma; 106% in the assay on LOX IMVI melanoma; 105% with SK-MEL-28 melanoma; 99% in the assay with SK-MEL-2 melanoma; 110% in the assay on EKVX NSCLC. In addition, the growth in the assay on SN12C renal is 95.6%; in the assay on UO-31 renal it was 86.7%; in the assay with TK-10 renal, 102%; with ACHN renal it was 104%; in the assay on CAKI-1 renal, 100%; in the assay on A498 renal, 138%. Also, the figures for the growth in the assay with CCRF-CEM leukemia and in the assay on MOLT-4 leukemia were 92.1% and 95.1%, respectively.

Take `CCCOC(=O)c1c(C)n(C)c2scc[n+]12`: the growth is 85.2% in the assay on HCT-15 colon; 79% in the assay on HT29 colon; 80.1% in the assay on SNB-75 CNS; 88% in the assay on SNB-19 CNS; 55.9% with U251 CNS; 75.6% in the assay with PC-3 prostate. In addition, the growth in the assay with SK-MEL-5 melanoma is 102%; in the assay on UACC-62 melanoma, 84%; in the assay with LOX IMVI melanoma it was 82%; in the assay on SK-MEL-28 melanoma, 91.5%; in the assay with SK-MEL-2 melanoma, 76.4%; in the assay with EKVX NSCLC, 43%. For the same compound, the growth in the assay on SN12C renal is 92.4%; in the assay on UO-31 renal, 81.3%; with TK-10 renal, 104%; in the assay on ACHN renal, 85.8%; with CAKI-1 renal it was 58.7%; with A498 renal it was 48.8%. In addition, the growth in the assay on CCRF-CEM leukemia is -67.1% (active); in the assay with MOLT-4 leukemia, -44.4% (active).
